“And” between values parts separate entries of the source, which are not always exact repeats. Equal entries are not always repeated. Among all 350,000 compounds or so, about 600 (0.17%) were called active.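 How the source made its calls: active means every replicate shows inhibition of at least 40%; inconclusive means mean inhibition at least 40% but some replicate below; inactive means the rest.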 For the sample, actives were picked, then their nearest neighbours and some compounds at random.
Assay: compounds lowering acetylated PGC1a in cells – cell-based, U2OS, AlphaScreen, inhibitor mode, primary screen (AID 651687);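 further: 0% = neutral control wells and 100% = positive control wells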
Conditions: U2OS PGC1a acetylation, AlphaScreen anti-acetyl-lysine; at 15.6 µM; hits give high values; with virally co-expressed GCN5 acetyltransferase
In the case of `COc1ccc(NS(=O)(=O)c2ccc(F)cc2F)cn1`, the inhibition is reported as 0.335% (inactive). With `COc1ccccc1CN1[C@@H]2CNC[C@H]1C2c1ccc(-c2cccc(C#N)c2)cc1` (some centres not stated) the inhibition was 1.68% (inactive) and -10% (inactive). With `O=C(Nc1ccc2ccccc2c1[N+](=O)[O-])c1ccccc1` the inhibition was 14% (inactive). In the case of `COc1ccc2c3c([nH]c2c1)[C@H](CO)N(Cc1ccccc1OC)CC31CCN(S(=O)(=O)c2ccccc2)CC1`, the inhibition is reported as 8.15% (inactive). For `CO[C@@H]1CN(C)C(=O)c2ccc(NS(C)(=O)=O)cc2OC[C@H](C)N(C(=O)C2CC2)C[C@H]1C`, the inhibition was -8.93% (inactive). In the case of `Cc1noc(C)c1NC(=O)Nc1ccc2c(c1)C(=O)N([C@H](C)CO)C[C@@H](C)[C@@H](CN(C)S(=O)(=O)c1ccc(Cl)cc1)OCCCC[C@H](C)O2`, the inhibition is reported as 0.953% (inactive). In the case of `COc1ccc(S(=O)(=O)N(C)C[C@H]2Oc3ccc(NS(C)(=O)=O)cc3C(=O)N([C@H](C)CO)C[C@H]2C)cc1`, the inhibition is reported as -5.85% (inactive). In the case of `CN1/C(=C\C(=O)c2oc3ccccc3c2N)C(C)(C)c2ccccc21`, the inhibition is reported as 86.9% (active). In the case of `C/C(Cc1ccccc1)=N\NC(=O)CNC(=O)c1ccccc1Cl`, the inhibition is reported as 5.72% (inactive). For `COc1ccc(S(=O)(=O)Nc2ccc3c(c2)C(=O)N([C@H](C)CO)C[C@H](C)[C@@H](CN(C)Cc2ccccc2)OCCCC[C@@H](C)O3)cc1`, the inhibition was -2.9% (inactive). In the case of `Cc1noc(C)c1S(=O)(=O)Nc1ccc2c(c1)CC(=O)N([C@H](C)CO)C[C@@H](C)[C@@H](CN(C)C)O2`, the inhibition is reported as 4.76% (inactive). In the case of `CN(C)CC(=O)Nc1ccc2c(c1)[C@H]1C[C@H](CC(=O)NCc3ccc4c(c3)OCO4)O[C@@H](CO)[C@H]1O2`, the inhibition is reported as -4.35% (inactive). With `CC/C(=N\NC(=O)c1ccccc1Cl)c1ccc(Br)s1` the inhibition was 82.8% (active). In the case of `CO[C@@H]1CN(C)C(=O)c2ccc(NS(=O)(=O)c3cn(C)cn3)cc2OC[C@H](C)N(CCC(F)(F)F)C[C@@H]1C`, the inhibition is reported as -2.06% (inactive). In the case of `O=C(NC1=CC(=O)c2ccccc2C1=O)c1ccccc1`, the inhibition is reported as 80.8% (active). With `CC(C)CC#Cc1ccc2c(c1)O[C@H](CN(C)C(=O)C1CC1)[C@@H](C)CN([C@@H](C)CO)S2(=O)=O` the inhibition was 3.73% (inactive). For `CO[C@H]1CN(C)C(=O)c2ccc(NS(C)(=O)=O)cc2OC[C@@H](C)N(Cc2ccccc2)C[C@H]1C`, the inhibition was 4.39% (inactive). For `O=C(C[C@H]1C[C@H]2c3cc(NC(=O)CC4CC4)ccc3O[C@H]2[C@H](CO)O1)NCc1cc(F)ccc1F`, the inhibition was -0.32% (inactive). In the case of `Cc1cc(C)nc(SC(C)C(=O)N/N=C/c2cccs2)n1` (configuration not stated), the inhibition is reported as -4.85% (inactive). With `O=C(C[C@@H]1CC[C@@H](NC(=O)c2cccnc2)[C@H](CO)O1)NCCN1CCCCC1` the inhibition was 6.21% (inactive). For `O=C(Nc1ccc(C(F)(F)F)cc1)N[C@@H]1CC[C@H](CCNC(=O)c2ccccc2F)O[C@H]1CO`, the inhibition was 10.8% (inactive). With `C[C@H]1CN([C@@H](C)CO)S(=O)(=O)c2ccc(C#CC3(O)CCCC3)cc2O[C@@H]1CN(C)C(=O)Nc1cccc(F)c1` the inhibition was -10% (inactive). For `COc1ccc(N2CCC(N3CCN(C)C(CCO)C3)CC2)cc1` (configuration not stated), the inhibition was 0.824% (inactive). In the case of `CCCC(=O)Nc1ccc2c(c1)C(=O)N(C)[C@@H]1CC[C@H](CC(=O)NCCN3CCCCC3)O[C@@H]1CO2`, the inhibition is reported as 1.12% (inactive). For `CO[C@H]1CN(C)C(=O)c2cc(NC(=O)C3CC3)ccc2OC[C@H](C)N(C(=O)CN(C)C)C[C@H]1C`, the inhibition was -4.9% (inactive). With `CC(C)NC(=O)Nc1ccc2c(c1)C(=O)N([C@@H](C)CO)C[C@@H](C)[C@@H](CN(C)S(=O)(=O)c1ccc(F)cc1)OCCCC[C@H](C)O2` the inhibition was -0.972% (inactive). In the case of `O=C(Cc1ccccc1)N1CC[C@H]2[C@H](CO)Nc3ccc(-c4ccccc4F)cc3[C@H]21`, the inhibition is reported as -17.2% (inactive).

Reference: PubChem BioAssay AID651687 (Broad Institute, 2012)
